The text below walks through data of the supplement of paper PMC4022240.

B1: Unmod H1 variant K A K K P A A T R K S S K (peptide)
chain: KAKKPAATRKSSK
B2: Unmod H1 variant K S S K N P K K P K T V K (peptide)
chain: KSSKNPKKPKTVK
B3: Unmod H1 variant K P K A A K A R V T K P K (peptide)
chain: KPKAAKARVTKPK
B4: Unmod H1 variant G A A K R K A S G P P V S (peptide)
chain: GAAKRKASGPPVS
B5: Unmod H1 variant G V S L A A L K K A L A A (peptide)
chain: GVSLAALKKALAA
B6: Unmod H1 variant K S P A K A K A V K P K A (peptide)
chain: KSPAKAKAVKPKA
B7: Unmod H1 variant L N K K A S S V E T K P G (peptide)
chain: LNKKASSVETKPG
B8: Unmod H1 variant A V A A S K E R S G V S L (peptide)
chain: AVAASKERSGVSL
B9: Unmod H1 variant A P A P A E K T P V K K K (peptide)
chain: APAPAEKTPVKKK
B10: Unmod H1 variant G T G A S G S F K L N K K (peptide)
chain: GTGASGSFKLNKK

± gives the standard deviation.

In one test the target is T1, HaloTag-ATRX ADD domain (163-292).
T1 chain: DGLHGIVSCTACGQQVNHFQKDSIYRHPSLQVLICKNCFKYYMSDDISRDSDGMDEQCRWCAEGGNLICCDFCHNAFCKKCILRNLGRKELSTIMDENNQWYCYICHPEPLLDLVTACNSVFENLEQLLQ
The test can be described thus: peptide microarray binding signal (635 nm), min-max normalized on array (fraction of array maximum); higher = stronger binding. To be noted: peptide region: Unmod H1 variant; binder concentration: 50 nM. Summed up:
(§1)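 An Axon GenePix 4000B scanned the arrays at 635 nm for signal and at 532 nm to catch misprints. Those arrays held histone 13-mer peptide–cellulose conjugates printed in triplicate on nitrocellulose with a Cy3 tracer, blocked overnight at 4°C and probed for 1 h at 4°C with biotin-labelled HaloTag reader fusions (10 nM to 1 μM) plus streptavidin-Alexa Fluor 647 or with rabbit histone antibodies (1:10,000 to 1:2,000) plus anti-rabbit Alexa 647. Each binding signal is a triplicate-spot mean intensity, scaled min-max within its library.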
Take B1: the “peptide microarray binding signal” value was found to be 0.0344 ± 0.02.

As for B2, the “peptide microarray binding signal” value came out at 0.0196 ± 0.0037.

For B3, the “peptide microarray binding signal” value came to 0.0178 ± 0.00067.

For the molecule B4, the “peptide microarray binding signal” value amounted to 0.0168 ± 0.00018.

As for B5, the “peptide microarray binding signal” value was 0.0641 ± 0.057.

Regarding B6, the “peptide microarray binding signal” value was 0.0194 ± 0.0034.

For B7, the “peptide microarray binding signal” value amounted to 0.0199 ± 0.0032.

For B8, the “peptide microarray binding signal” value was 0.0286 ± 0.0016.

B9: the “peptide microarray binding signal” value is 0.021 ± 0.0011.

For the molecule B10, the “peptide microarray binding signal” value was found to be 0.01633 ± 0.00015.

Still in this test, the particulars now being: peptide region: Unmod H1 variant; binder concentration: 500 nM.
As to B1, the “peptide microarray binding signal” value is 0.0133 ± 0.00041.

For B2, the “peptide microarray binding signal” value came out at 0.0061 ± 0.00013.

On to B3, for which the “peptide microarray binding signal” value turned out to be 0.0125 ± 0.0019.

In the case of B4, the “peptide microarray binding signal” value turned out to be 0.00757 ± 0.00056.

Turning to B5, the “peptide microarray binding signal” value was 0.0257 ± 0.0036.

In the case of B6, the “peptide microarray binding signal” value was 0.00619 ± 0.00021.

Consider B7, for which the “peptide microarray binding signal” value is 0.0256 ± 0.00069.

On to B8, for which the “peptide microarray binding signal” value worked out at 0.0273 ± 0.0012.

Consider B9, for which the “peptide microarray binding signal” value is 0.0189 ± 0.00097.

As to B10, the “peptide microarray binding signal” value was determined as 0.00986 ± 0.0013.

The target in the next test is HaloTag-ING2 PHD (mouse Ing2 200-280). Described as above. The note with it: peptide region: Unmod H1 variant; binder concentration: 10 nM. A digest of the protocol: as §1
Regarding B1, the “peptide microarray binding signal” value is 0.00227 ± 5.2e-05.

B2: the “peptide microarray binding signal” value turned out to be 0.00185.

On to B3, for which the “peptide microarray binding signal” value stood at 0.00173 ± 3.7e-05.

On to B4, for which the “peptide microarray binding signal” value is 0.00245 ± 5e-05.

For the molecule B5, the “peptide microarray binding signal” value was found to be 0.00621 ± 0.00023.

As for B6, the “peptide microarray binding signal” value stood at 0.00167 ± 3.4e-05.

Turning to B7, the “peptide microarray binding signal” value turned out to be 0.00776 ± 0.0013.

Turning to B8, the “peptide microarray binding signal” value amounted to 0.011 ± 0.00034.

Turning to B9, the “peptide microarray binding signal” value is 0.00466 ± 0.00027.

Turning to B10, the “peptide microarray binding signal” value was determined as 0.00251 ± 5.1e-05.

The same test, now with this note: peptide region: Unmod H1 variant; binder concentration: 100 nM.
As to B1, the “peptide microarray binding signal” value turned out to be 0.0068 ± 0.00046.

Consider B2, for which the “peptide microarray binding signal” value turned out to be 0.003543 ± 3.1e-05.

B3: the “peptide microarray binding signal” value came out at 0.00439 ± 0.00016.

In the case of B4, the “peptide microarray binding signal” value stood at 0.00822 ± 0.00024.

Regarding B5, the “peptide microarray binding signal” value is 0.0162 ± 0.0004.

As for B6, the “peptide microarray binding signal” value came to 0.0159 ± 0.014.

B7: the “peptide microarray binding signal” value was 0.0114 ± 0.00013.

Consider B8, for which the “peptide microarray binding signal” value was determined as 0.0228 ± 0.00053.

As for B9, the “peptide microarray binding signal” value was determined as 0.012 ± 0.00083.

B10: the “peptide microarray binding signal” value was determined as 0.00539 ± 0.00089.

A further test deals with anti-H3K4me3 antibody ab8580. The description is as above. The note with it: peptide region: Unmod H1 variant; binder concentration: 1:2,000 dilution. Summed up: as §1
Turning to B1, the “peptide microarray binding signal” value is 0.000755 ± 1.4e-05.

In the case of B2, the “peptide microarray binding signal” value was determined as 0.000774 ± 1.4e-05.

With B3, the “peptide microarray binding signal” value turned out to be 0.00051 ± 1.5e-05.

B4: the “peptide microarray binding signal” value was 0.000793 ± 1.2e-05.

Consider B5, for which the “peptide microarray binding signal” value was 0.00157 ± 0.00018.

With B6, the “peptide microarray binding signal” value is 0.000283.

With B7, the “peptide microarray binding signal” value was 0.00126 ± 7.1e-05.

Take B8: the “peptide microarray binding signal” value amounted to 0.00236 ± 0.00025.

Regarding B9, the “peptide microarray binding signal” value came out at 0.00136 ± 0.00038.

For B10, the “peptide microarray binding signal” value turned out to be 0.000547 ± 1.9e-05.

The same test, now with this note: peptide region: Unmod H1 variant; binder concentration: 1:10,000 dilution.
In the case of B1, the “peptide microarray binding signal” value came out at 0.00103 ± 2.1e-05.

For B2, the “peptide microarray binding signal” value was 0.000913.

Regarding B3, the “peptide microarray binding signal” value was 0.00097 ± 4e-05.

Take B4: the “peptide microarray binding signal” value was 0.000799 ± 8.3e-06.

On to B5, for which the “peptide microarray binding signal” value is 0.00262.

With B6, the “peptide microarray binding signal” value stood at 0.000571 ± 1.1e-05.

For B7, the “peptide microarray binding signal” value was determined as 0.00165 ± 3.2e-05.

In the case of B8, the “peptide microarray binding signal” value was determined as 0.00479 ± 0.00028.

Regarding B9, the “peptide microarray binding signal” value was 0.00223 ± 7.3e-05.

On to B10, for which the “peptide microarray binding signal” value turned out to be 0.00114 ± 3e-05.

A further test addresses anti-H3K9me3 antibody ab8898. The description is as above. To be noted: peptide region: Unmod H1 variant; binder concentration: 1:2,000 dilution. A digest of the protocol:
as §1
For B1, the “peptide microarray binding signal” value worked out at 0.000211 ± 2.2e-06.

With B2, the “peptide microarray binding signal” value turned out to be 0.000181.

As for B3, the “peptide microarray binding signal” value is 0.000166 ± 1.8e-06.

On to B4, for which the “peptide microarray binding signal” value is 0.000211 ± 4.5e-06.

As for B5, the “peptide microarray binding signal” value came out at 0.00131 ± 4.4e-05.

Consider B6, for which the “peptide microarray binding signal” value was 0.000196 ± 2.1e-06.

B7: the “peptide microarray binding signal” value worked out at 0.000921 ± 2e-05.

Turning to B8, the “peptide microarray binding signal” value came to 0.00335 ± 9.4e-05.

For B9, the “peptide microarray binding signal” value amounted to 0.000906 ± 4.5e-05.

B10: the “peptide microarray binding signal” value was determined as 0.0003926 ± 3.9e-06.

The same test, now with this note: peptide region: Unmod H1 variant; binder concentration: 1:10,000 dilution.
Regarding B1, the “peptide microarray binding signal” value came to 0.00075 ± 7.9e-06.

For the molecule B2, the “peptide microarray binding signal” value is 0.00075 ± 7.9e-06.

For B3, the “peptide microarray binding signal” value was 0.000404 ± 4.4e-06.

Consider B4, for which the “peptide microarray binding signal” value amounted to 0.000634.

Regarding B5, the “peptide microarray binding signal” value was 0.00161 ± 3.1e-05.

Turning to B6, the “peptide microarray binding signal” value was determined as 0.000577 ± 6.2e-06.

With B7, the “peptide microarray binding signal” value worked out at 0.00127 ± 4.6e-05.

Take B8: the “peptide microarray binding signal” value is 0.002825 ± 2.4e-05.

Turning to B9, the “peptide microarray binding signal” value came to 0.00098.

B10: the “peptide microarray binding signal” value stood at 0.00121 ± 3.2e-05.
